Test results published in the supplement of paper PMC11732987, “Enantioselective OTUD7B fragment discovery through chemoproteomics screening and high-throughput optimisation” (Communications Chemistry, 2025).

Tests used:
Experiment in all cases: log2 ratio of Biotin-Ahx-Ub-VS probe labelling (fragment/DMSO); higher = less target engagement (more negative = stronger competition), active = hit call of the paper (q ≤ 0.05, log2 ratio ≤ -1)
Conditions in all cases: compound concentration: 200 uM; treatment time: 3 h
USP34 = USP34 (UniProt Q70CQ2)
Summary of the method: (§1)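 The table lists average log2 ratios of fragment over vehicle, from an unpaired t-test on global-median-normalised Spectronaut label-free quantities. Proteins with ≥2 unique peptides were used. Samples were HEK293T lysate (495 µg) treated in triplicate with fragment at 200 µM or vehicle for 3 h, then with Biotin-Ahx-Ub-VS (0.5 µM final) for 1 h, with labelled DUBs NeutrAvidin-enriched and run by diaPASEF LC-MS/MS.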

USP36 = molecular target: T1, USP36 (UniProt Q9P275)
T1 sequence (whole entry): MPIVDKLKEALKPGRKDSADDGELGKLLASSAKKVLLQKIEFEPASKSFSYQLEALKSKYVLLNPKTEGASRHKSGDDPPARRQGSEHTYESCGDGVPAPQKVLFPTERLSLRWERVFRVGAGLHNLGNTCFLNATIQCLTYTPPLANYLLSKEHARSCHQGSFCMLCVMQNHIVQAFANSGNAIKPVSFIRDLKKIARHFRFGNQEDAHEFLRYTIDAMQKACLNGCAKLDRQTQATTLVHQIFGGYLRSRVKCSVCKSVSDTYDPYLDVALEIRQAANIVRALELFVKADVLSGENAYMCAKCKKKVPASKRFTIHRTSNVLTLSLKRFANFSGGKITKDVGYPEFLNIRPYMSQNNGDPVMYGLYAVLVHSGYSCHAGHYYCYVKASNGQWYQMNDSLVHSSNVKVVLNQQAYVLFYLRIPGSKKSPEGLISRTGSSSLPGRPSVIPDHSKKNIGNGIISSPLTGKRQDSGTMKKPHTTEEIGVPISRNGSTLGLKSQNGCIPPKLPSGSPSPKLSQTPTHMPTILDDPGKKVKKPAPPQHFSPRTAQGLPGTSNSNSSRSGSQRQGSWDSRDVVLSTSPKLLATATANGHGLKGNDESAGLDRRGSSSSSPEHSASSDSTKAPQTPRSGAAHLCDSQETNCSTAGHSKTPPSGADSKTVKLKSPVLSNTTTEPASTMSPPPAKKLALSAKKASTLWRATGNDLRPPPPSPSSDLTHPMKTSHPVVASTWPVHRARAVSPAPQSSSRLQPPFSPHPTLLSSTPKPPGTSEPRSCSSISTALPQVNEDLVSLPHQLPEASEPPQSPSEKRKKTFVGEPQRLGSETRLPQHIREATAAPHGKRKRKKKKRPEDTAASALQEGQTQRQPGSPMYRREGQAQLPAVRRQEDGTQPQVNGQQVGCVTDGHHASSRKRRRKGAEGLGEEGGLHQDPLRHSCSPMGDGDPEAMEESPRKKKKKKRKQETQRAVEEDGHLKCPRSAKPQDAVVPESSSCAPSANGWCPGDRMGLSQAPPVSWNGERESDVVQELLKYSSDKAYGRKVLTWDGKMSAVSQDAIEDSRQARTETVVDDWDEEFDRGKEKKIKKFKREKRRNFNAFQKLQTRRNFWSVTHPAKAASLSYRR
Summary of the method: as §1

USP38 = molecular target: T2, USP38 (UniProt Q8NB14)
T2 sequence (whole entry): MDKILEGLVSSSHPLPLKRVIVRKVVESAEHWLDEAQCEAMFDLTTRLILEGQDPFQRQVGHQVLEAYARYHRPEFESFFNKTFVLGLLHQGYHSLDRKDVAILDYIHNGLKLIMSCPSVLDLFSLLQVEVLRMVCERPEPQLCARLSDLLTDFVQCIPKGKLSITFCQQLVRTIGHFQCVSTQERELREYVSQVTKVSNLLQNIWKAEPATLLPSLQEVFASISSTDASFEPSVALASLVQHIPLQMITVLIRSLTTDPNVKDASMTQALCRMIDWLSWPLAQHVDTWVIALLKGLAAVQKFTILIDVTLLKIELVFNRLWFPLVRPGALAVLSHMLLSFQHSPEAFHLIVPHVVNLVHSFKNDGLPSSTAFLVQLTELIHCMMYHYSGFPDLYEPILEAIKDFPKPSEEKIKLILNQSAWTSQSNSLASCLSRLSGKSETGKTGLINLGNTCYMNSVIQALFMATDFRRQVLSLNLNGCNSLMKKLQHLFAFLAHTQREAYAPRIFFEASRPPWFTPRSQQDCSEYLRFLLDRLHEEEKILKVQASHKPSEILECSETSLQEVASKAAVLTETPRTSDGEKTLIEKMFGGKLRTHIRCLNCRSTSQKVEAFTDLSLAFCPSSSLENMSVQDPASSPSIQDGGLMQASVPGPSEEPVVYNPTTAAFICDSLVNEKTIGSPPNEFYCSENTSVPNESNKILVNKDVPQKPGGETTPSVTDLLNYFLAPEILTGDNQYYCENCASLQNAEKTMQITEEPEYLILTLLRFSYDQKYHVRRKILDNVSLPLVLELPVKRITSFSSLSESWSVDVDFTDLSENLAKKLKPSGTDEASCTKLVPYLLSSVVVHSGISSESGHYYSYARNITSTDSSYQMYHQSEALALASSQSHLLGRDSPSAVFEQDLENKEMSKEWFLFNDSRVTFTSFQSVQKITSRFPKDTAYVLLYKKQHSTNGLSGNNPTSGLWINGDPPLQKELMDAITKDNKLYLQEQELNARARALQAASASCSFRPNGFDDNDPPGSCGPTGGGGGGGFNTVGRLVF
Summary of the method: as §1

USP39 = molecular target: T3, USP39 (UniProt Q53GS9)
T3 sequence (whole entry): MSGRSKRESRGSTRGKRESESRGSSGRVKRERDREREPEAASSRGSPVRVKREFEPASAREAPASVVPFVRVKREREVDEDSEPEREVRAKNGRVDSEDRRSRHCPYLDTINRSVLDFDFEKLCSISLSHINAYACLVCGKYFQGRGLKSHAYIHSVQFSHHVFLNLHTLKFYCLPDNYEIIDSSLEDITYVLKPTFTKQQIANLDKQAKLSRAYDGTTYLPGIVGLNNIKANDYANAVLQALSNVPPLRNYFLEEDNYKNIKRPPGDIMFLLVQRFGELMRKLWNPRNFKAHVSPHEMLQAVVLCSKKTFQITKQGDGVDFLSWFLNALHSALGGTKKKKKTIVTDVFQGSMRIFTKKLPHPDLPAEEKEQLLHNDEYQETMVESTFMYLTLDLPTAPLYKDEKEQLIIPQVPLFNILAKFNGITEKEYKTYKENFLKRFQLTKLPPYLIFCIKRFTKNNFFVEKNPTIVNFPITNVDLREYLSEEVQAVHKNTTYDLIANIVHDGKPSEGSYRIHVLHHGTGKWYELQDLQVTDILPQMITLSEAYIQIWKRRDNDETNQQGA
Summary of the method: as §1

USP4 = molecular target: T4, USP4 (UniProt Q13107)
T4 sequence (whole entry): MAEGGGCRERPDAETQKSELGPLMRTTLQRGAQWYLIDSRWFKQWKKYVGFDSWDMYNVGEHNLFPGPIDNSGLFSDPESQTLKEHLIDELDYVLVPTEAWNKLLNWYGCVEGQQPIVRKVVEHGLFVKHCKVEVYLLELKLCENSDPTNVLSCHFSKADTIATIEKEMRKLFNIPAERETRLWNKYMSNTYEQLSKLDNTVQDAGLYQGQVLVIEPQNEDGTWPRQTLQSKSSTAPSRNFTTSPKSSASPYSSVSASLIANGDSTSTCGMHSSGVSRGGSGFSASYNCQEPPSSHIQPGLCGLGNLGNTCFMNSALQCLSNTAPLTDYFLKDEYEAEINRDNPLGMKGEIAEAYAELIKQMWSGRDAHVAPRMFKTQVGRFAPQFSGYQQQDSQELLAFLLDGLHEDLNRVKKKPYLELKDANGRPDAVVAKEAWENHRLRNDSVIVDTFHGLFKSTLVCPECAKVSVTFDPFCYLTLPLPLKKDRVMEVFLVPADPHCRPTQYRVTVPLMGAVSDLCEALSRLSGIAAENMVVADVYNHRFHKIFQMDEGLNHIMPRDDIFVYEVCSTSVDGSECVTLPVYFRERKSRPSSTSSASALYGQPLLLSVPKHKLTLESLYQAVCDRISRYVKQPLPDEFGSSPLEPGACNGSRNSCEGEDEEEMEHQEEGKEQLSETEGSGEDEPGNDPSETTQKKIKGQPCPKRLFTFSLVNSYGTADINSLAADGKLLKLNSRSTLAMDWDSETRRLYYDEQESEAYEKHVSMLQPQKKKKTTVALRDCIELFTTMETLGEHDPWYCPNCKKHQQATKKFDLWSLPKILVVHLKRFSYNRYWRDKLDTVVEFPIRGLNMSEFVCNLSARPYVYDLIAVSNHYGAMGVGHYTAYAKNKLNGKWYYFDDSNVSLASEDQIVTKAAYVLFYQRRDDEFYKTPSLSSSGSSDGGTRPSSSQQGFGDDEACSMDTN
Summary of the method: as §1

Measured: log2 ratio of Biotin-Ahx-Ub-VS probe labelling

USP34, sequence (Q70CQ2 whole entry, the tested form may be a part): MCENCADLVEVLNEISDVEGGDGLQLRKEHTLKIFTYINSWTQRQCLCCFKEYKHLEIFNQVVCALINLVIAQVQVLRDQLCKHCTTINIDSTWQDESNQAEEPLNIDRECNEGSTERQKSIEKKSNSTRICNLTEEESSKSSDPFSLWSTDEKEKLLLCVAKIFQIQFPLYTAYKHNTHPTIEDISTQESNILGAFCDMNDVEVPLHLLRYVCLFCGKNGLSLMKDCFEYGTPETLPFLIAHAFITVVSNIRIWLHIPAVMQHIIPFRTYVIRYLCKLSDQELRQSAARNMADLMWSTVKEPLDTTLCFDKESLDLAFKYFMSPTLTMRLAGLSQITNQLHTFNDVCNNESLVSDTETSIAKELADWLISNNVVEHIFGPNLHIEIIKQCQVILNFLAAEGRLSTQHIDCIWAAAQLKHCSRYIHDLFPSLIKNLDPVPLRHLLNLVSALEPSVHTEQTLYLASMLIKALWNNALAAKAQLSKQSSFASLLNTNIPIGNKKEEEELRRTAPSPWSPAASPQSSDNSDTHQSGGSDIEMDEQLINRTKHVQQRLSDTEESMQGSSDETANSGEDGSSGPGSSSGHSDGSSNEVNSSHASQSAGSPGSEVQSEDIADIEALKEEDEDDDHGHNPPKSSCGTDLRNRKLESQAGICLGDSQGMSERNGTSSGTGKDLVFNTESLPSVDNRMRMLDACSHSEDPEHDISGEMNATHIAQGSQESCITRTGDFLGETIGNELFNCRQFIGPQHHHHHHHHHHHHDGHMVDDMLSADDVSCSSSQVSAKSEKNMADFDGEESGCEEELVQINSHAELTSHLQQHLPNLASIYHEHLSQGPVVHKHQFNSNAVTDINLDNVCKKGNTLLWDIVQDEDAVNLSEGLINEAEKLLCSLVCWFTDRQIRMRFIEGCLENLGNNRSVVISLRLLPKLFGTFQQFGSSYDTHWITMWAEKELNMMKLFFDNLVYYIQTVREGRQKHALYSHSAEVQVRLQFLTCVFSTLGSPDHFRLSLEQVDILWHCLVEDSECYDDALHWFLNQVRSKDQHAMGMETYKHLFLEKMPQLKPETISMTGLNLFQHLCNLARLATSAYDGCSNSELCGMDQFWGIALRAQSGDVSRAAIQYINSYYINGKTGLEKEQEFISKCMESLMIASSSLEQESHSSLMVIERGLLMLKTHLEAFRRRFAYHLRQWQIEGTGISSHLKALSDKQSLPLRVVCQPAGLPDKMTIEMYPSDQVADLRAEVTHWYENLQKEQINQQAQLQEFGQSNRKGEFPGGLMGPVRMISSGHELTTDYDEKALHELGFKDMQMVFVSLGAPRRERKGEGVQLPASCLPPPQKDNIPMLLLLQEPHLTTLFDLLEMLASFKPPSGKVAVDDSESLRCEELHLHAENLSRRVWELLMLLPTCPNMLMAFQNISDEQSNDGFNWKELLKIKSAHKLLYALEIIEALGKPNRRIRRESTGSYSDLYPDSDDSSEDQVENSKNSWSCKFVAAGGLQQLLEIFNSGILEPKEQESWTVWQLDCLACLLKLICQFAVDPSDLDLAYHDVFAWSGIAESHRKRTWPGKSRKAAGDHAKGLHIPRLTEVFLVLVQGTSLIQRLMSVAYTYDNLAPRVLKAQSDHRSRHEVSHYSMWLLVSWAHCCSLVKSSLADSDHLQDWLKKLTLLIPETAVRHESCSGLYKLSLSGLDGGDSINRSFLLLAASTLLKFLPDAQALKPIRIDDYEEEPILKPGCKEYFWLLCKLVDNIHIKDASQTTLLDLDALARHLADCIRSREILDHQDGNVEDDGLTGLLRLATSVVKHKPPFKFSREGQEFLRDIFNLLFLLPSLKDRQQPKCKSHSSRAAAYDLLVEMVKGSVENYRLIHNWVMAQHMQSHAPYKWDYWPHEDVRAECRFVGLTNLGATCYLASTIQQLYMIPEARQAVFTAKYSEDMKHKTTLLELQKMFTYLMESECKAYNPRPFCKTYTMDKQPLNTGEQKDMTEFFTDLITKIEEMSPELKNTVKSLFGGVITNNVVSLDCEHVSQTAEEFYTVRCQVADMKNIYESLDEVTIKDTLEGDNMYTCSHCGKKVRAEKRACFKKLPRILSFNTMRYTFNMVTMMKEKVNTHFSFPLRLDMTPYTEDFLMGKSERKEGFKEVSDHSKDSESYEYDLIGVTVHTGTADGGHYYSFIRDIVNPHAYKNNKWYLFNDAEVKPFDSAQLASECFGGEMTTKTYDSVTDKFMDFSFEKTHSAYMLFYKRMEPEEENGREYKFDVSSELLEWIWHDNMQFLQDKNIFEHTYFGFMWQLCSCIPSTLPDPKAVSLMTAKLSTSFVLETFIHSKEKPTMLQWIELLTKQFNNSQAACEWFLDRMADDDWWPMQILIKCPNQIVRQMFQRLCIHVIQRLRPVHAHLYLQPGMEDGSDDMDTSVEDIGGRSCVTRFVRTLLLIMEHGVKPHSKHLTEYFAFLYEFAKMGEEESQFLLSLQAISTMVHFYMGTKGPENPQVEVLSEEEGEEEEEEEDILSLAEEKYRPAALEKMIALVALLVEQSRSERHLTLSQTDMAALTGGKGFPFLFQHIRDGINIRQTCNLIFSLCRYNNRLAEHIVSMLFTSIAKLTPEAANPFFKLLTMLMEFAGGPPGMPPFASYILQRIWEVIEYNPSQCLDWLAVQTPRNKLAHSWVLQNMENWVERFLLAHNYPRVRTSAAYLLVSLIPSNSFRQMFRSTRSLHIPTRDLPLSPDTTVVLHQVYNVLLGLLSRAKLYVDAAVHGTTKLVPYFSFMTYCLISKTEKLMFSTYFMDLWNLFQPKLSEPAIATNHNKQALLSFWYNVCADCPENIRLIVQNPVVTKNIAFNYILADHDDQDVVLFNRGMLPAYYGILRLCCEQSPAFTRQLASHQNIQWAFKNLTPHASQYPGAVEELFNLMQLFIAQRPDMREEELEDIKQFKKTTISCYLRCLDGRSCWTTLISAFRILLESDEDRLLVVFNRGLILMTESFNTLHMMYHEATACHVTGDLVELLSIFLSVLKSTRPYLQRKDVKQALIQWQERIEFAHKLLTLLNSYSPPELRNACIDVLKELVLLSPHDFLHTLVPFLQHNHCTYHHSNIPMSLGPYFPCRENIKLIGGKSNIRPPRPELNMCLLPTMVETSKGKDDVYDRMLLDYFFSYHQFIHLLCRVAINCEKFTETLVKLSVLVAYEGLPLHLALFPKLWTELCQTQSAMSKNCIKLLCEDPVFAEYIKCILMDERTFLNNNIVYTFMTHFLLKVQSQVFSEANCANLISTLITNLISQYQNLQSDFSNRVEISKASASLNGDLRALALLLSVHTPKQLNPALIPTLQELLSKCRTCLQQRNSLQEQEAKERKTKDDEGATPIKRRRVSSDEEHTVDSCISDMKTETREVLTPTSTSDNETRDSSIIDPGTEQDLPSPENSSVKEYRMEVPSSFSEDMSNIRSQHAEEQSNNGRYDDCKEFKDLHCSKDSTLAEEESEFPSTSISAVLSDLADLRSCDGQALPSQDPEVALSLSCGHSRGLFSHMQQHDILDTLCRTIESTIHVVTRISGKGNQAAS

CCCn1nccc1NC(=O)CCl
inactive: USP34 -0.0454 | USP36 -0.015 | USP38 -0.241 | USP39 -0.211 | USP4 -0.159
